“And” between values parts separate entries of the source, which are not always exact repeats. Equal values may be shown once. Records with an inconclusive call do not appear. The source made the active and inactive calls. Calls follow the shape of the full dose curve.
Experiment: qHTS Assay for Lipid Storage Modulators (AID 1519); as to activity change, negative = inhibition: % is scaled to controls: 0 for no effect and ±100 for the full control effect
Conditions: Drosophila S3 cells, BODIPY lipid droplet/cell ratio, laser cytometry, cells loaded with oleic acid
Text: NIH Molecular Libraries Probe Production Centers Network [MLPCN]
NIH Chemical Genomics Center [NCGC]
Assay Submitter (PI): Beller, Mathias; Max-Planck-Institut fur Biophysikalische Chemie
NCGC Assay Overview: Storing lipids as a reservoir for energy or the anabolism of elementary metabolites is a common feature of probably all cells and is conserved from bacteria to humans. The universal cellular lipid storage organelle is the so-called lipid storage droplet (LD). Although ubiquitous, LDs share a simple structure composed of a hydrophobic core that harbors the storage lipids, which is shielded by a droplet-specific phospholipid monolayer to which proteins are attached. The current model of LD biogenesis involves an incorporation of the lipid core into the membrane leaflets of the endoplasmic reticulum (ER) followed by a subsequent budding-like maturation of a LD, which ultimately pinches off. Once released, LD volume can increase by localized lipogenesis or fusion of existing droplets. Storage lipids are re-mobilized enzymatically by lipase activity. Lipase regulation in the adipocyte is heavily studied and involves multiple components including catecholamine signaling, the LD-associated proteins Perilipin and comparative gene identification-58 (CGI-58) and at least two lipases named hormone sensitive lipase (HSL) and adipocyte triglyceride lipase (ATGL). LD regulation outside of the adipocyte is poorly understood and only few components are known. However, there is an urgent need to learn more about ectopic fat depots as mislocalized storage of lipids, for example in the liver or muscle, is an eminent health problem associated with insulin resistance or the metabolic syndrome. We developed a laser-scanning cytometer assay to enable 1,536-well screening and combined the results of the small molecules screen with an RNAi database based on lipid storage.
NCGC Assay Protocol Summary:
We dispensed 4 uL of cells at 1.25 x 10^6 cells/mL into LoBase Aurora COC 1,536-well plates (black walled, clear bottom) with a bottle-valve solenoid-based dispenser (Aurora) to obtain 5,000 cells/well. Triacsin C (Sigma-Aldrich T-4540), an inhibitor of long-chain fatty acyl CoA synthetase that blocks synthesis of triglycerides, was used as a positive control for lipid under-storage. A total of 23 nL of compound solution of different concentrations were transferred to the assay plates using a Kalypsys pin tool equipped with a 1,536-pin array containing 10-nL slotted pins (FP1S10, 0.457-mm diameter, 50.8 mm long; V&P Scientific). One microliter of oleic acid (400 uM) was added, and the plate was lidded with stainless steel rubber gasket lined lids containing pinholes. […] Fluorescence was detected by excitation of the fluorophores with a 488-nm laser on an Acumen Explorer (TTP Lab Tech). The total intensity in channel 1 (500-530 nm) reflected lipid droplet accumulation. […] The ratio of the total intensity in PMT channel 1 over total intensity of channel 3 was also calculated. Percent activity was computed relative to an internal control (100% inhibited lipid droplet deposition due to the presence of 20 uM Triacsin C), which was added to 32 wells/plate.

[1] = measured here: cell count channel max response
[2] = measured here: lipid channel max response

SMILES	activity change, negative = inhibition (at 25.7 µM (top of the series))	activity change, negative = inhibition (at 57.5 µM (top of the series))	max response [1]	max response [2]
CN1CCN(C(c2ccccc2)c2ccccc2)CC1	-2.7% (inactive)	7.26% (inactive)	-1.91% and 18%	-3.01% and 29.7%
Oc1c(I)cc(Cl)c2cccnc12	-3.26% (inactive)	2.97% (inactive)	-21.6% and -13.1%	-24.9% and -6.72%
CNCCC=C1c2ccccc2CCc2ccccc21	-2% (inactive)	7.28% (inactive)	-0.512% and 24.9%	-6.43% and 39.3%
CCCCOc1cc(C(=O)NCCN(CC)CC)c2ccccc2n1	-1.17% (inactive)	1.92% (inactive)	-8.72% and 19.1%	-8.39% and 23.8%
CC(=O)Oc1ccc(C(c2ccc(OC(C)=O)cc2)c2ccccn2)cc1	-1.79% (inactive)		-13.8%	-14.3%
CC(C)(C(=O)c1cccnc1)c1cccnc1	-6.04% (inactive)		-12.6%	-17.9%
COc1c2occc2c(OC)c2c(=O)cc(C)oc12	2.26% (inactive)		3.81%	5.65%
CCOC(=O)n1ccn(C)c1=S	-1.84% (inactive)	8.2% (inactive)	-4.79% and 2.58%	-8.09% and 22%
Nc1ccc(C(=O)O)cc1		6.97% (inactive)	13.3%	22.6%
Cc1ccc(C(=O)C(C)CN2CCCCC2)cc1 (stereo unspecified)		1.11% (inactive)	7.21%	11.2%
CC/C(=C(/CC)c1ccc(O)cc1)c1ccc(O)cc1		9.04% (inactive)	9.58%	18.5%
CCOc1ccc(Cc2nccc3cc(OCC)c(OCC)cc23)cc1OCC		-21.1% (inactive)	-4.38%	-26.4%
